# Assay results taken from publication PMC6212790, “How bacterial xenogeneic silencer rok distinguishes foreign from self DNA in its resident genome”.
# Over roughly 33,000 sequences, “e-score” has its median near -0.038; the highest 2% begin near 0.33. What follows is part of a selection rich in the highest values, with near analogues and random picks from the rest.
# Target: T1, GST-Rok-C97-191 (Bacillus subtilis subsp. subtilis str. …, UniProt O34857 97-191)
# T1 sequence: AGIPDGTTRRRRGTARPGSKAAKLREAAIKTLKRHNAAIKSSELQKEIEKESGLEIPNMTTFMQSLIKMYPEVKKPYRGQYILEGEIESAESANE
# Test: protein binding microarray; Rok is a gene silencer of Bacillus subtilis; high values mean tight binding
# Conditions: protein: recombinant; tags: GST (pTH5325, pDEST15-Magic modified); dsDNA, one strand shown
# Method in brief: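 Every oligonucleotide joins a 25-mer constant primer to a 35-mer variable part drawn from a de Bruijn sequence of order 10, so each non-palindromic 8-mer appears at least 32 times and each palindromic 8-mer 16 times. The preference for every 8-mer is reported as a unitless, rank-based enrichment score (E-score). This score spans 0.5 for the most favored 8-mer to −0.5 for the most disfavored.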
row,Sequence,binding signal
1,ACTCATCT,-0.0629 E-score
2,GCAGATAC,-0.00726 E-score
3,AAAACTAT,0.415 E-score
4,ATTTATAG,0.358 E-score
5,GGTAATCA,-0.186 E-score
6,GATGAAGC,0.0229 E-score
7,CTGATATA,0.258 E-score
8,AATTATAT,0.398 E-score
9,ACTAGATC,0.335 E-score
10,CGTGCACC,-0.199 E-score
11,ACTAGTAT,0.409 E-score
12,CCCATTTC,0.0795 E-score
13,ATAAATAT,0.369 E-score
14,TGGTAAAA,0.337 E-score
15,CGACTTGA,0.0696 E-score
16,CCGAAAAC,0.168 E-score
17,GTTATTTA,0.273 E-score
18,GACAGGCA,-0.106 E-score
19,ACAGATAT,0.185 E-score
20,CTCTATGC,-0.0298 E-score
21,ATCTACGG,0.0258 E-score
22,CCCTACTA,0.124 E-score
23,TGAAAGCA,0.0344 E-score
24,CTAGATTA,0.312 E-score
25,GAATTCTA,0.363 E-score
26,AATTCCTA,0.155 E-score

row,Sequence,binding signal
1,ATTGGTAA,0.258 E-score
2,GCAGTATA,0.224 E-score
3,ACCTAGTA,0.233 E-score
4,CCTTATAA,0.0808 E-score
5,CAGGAATG,-0.083 E-score
6,CCTGTCCC,0.0167 E-score
7,GTGTATTA,0.11 E-score
8,CGTAAATA,0.254 E-score
9,GAATAAAC,0.0598 E-score
10,ATGTACAT,0.377 E-score
11,AAAAGTGG,0.0303 E-score
12,GCACTACC,0.0373 E-score
13,AGAATATA,0.231 E-score
14,ATGTACAG,0.317 E-score
15,AAAATGTA,0.316 E-score
16,GTTATATA,0.31 E-score
17,CACTAACG,-0.157 E-score
18,ACTATTAC,0.4 E-score
19,ACGAACTA,0.311 E-score
20,CACCTATA,0.223 E-score
21,TATAACGA,0.336 E-score
22,AAAAAATA,0.323 E-score
23,ATTTTCCG,0.329 E-score
24,CAACTAGA,0.255 E-score
25,ATATTTAC,0.375 E-score
26,CCTGAAAC,-0.0142 E-score

row,Sequence,binding signal
1,ACGGTAGA,0.318 E-score
2,ACTAGTTG,0.313 E-score
3,ACTTCCGG,-0.139 E-score
4,GCATCCGC,-0.147 E-score
5,CTCGCAAA,0.0435 E-score
6,CGTCTGAA,-0.0845 E-score
7,ATATAGTC,0.225 E-score
8,ATAATATC,0.209 E-score
9,AAGTACTA,0.385 E-score
10,GGCGGCGA,-0.142 E-score
11,GCGAGTTA,0.0475 E-score
12,AATCTATA,0.4 E-score
13,GCTGTTTA,0.0646 E-score
14,TATACATA,0.401 E-score
15,AGAAAATA,0.342 E-score
16,CGGAGTCC,-0.199 E-score
17,ACCATAAC,0.0976 E-score
18,GAGTGAAC,0.0307 E-score
19,AAGTTGCA,0.0502 E-score
20,AAATATAA,0.269 E-score
21,CTCCACTA,0.107 E-score
22,CTTTAACA,0.072 E-score
23,GAACTAGA,0.335 E-score
24,AGGTATAC,0.19 E-score
25,GCTGCTAC,0.0824 E-score
26,CAGTTTCA,-0.125 E-score

row,Sequence,binding signal
1,AATTACTG,0.253 E-score
2,AACTAACA,0.126 E-score
3,GTCGCCTA,-0.125 E-score
4,GGTAGGTA,0.331 E-score
5,ATGACGGG,-0.176 E-score
6,ATATCTTA,0.26 E-score
7,GCAAACAA,-0.173 E-score
8,ACAAATAA,0.246 E-score
9,CATATATG,0.306 E-score
10,AAGATATG,0.117 E-score
11,TACTTCTA,0.374 E-score
12,TAGTTATA,0.39 E-score
13,CGATAGTC,-0.0434 E-score
14,TCGTTTAA,0.00225 E-score
15,ATTGTATA,0.317 E-score
16,ATGAATTC,0.0443 E-score
17,GCCATTTA,-0.19 E-score
18,ATAATAAG,0.331 E-score
19,AACGTGGC,-0.0901 E-score
20,CTGTCCAA,-0.154 E-score
21,AACTGCCC,-0.0946 E-score
22,AGAGTACT,0.169 E-score
23,CGAAGGAG,-0.0169 E-score
24,TAAATCTA,0.364 E-score
25,CCACTATC,0.0612 E-score
